# Test results taken from ChEMBL document CHEMBL3988442, “University of Dundee, Small-Polar-MMV Screening Library” (2021).
# For some assays here: Entries with a potency or affinity are not part of this list.
# What was measured:
# Parameters in all cases: scale not given: direction of the effect not stated beside the values
# [1] = target: Protein translocase subunit SecA (Escherichia coli (strain K12)) (UniProt P10408); test: Assay to Identify E. coli SecA ATPase Inhibitors; format: functional; settings: 30 µM
# [2] = target: T1, Ubiquitin-activating enzyme e1, putative (Leishmania donovani (strain BPK282A1)) (UniProt E9BSI1); test: Leishmania donovani Ubiquitin Activating Enzyme (LdE1); format: functional; settings: 30 µM
# T1 sequence (whole entry): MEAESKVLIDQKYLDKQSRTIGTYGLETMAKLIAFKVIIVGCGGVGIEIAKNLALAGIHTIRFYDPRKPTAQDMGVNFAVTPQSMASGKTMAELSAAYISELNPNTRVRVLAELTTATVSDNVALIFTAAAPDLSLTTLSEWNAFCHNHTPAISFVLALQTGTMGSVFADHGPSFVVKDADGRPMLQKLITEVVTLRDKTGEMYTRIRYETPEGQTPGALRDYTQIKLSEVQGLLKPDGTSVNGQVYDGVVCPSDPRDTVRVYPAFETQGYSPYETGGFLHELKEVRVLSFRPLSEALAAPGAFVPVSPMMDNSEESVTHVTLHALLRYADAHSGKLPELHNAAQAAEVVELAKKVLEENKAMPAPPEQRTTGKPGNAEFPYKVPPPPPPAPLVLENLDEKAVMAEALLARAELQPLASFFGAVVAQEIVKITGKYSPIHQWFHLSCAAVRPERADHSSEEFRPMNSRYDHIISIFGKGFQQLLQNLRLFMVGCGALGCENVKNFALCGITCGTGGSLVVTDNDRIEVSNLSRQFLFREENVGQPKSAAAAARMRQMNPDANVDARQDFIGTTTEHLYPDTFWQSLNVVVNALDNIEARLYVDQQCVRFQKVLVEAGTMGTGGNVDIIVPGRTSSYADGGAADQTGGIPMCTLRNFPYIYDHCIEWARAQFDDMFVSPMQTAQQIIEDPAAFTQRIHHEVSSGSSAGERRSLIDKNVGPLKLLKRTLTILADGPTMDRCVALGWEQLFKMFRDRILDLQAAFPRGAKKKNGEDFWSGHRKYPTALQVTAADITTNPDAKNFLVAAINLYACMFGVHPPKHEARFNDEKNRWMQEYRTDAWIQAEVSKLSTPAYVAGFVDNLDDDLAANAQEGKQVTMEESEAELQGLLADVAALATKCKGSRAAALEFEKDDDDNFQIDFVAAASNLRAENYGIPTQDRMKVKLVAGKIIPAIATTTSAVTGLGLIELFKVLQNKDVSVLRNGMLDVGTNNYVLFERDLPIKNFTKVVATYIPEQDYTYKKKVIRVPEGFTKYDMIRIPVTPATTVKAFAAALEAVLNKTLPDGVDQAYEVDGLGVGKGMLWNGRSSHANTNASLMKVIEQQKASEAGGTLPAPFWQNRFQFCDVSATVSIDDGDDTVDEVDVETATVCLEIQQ
# [3] = target: AMP-activated protein kinase, AMPK (Homo sapiens) (UniProt P54646+O43741+P54619+Q9UGJ0+Q9Y478+Q13131+Q9UGI9); test: AMP-dependent Kinase enzyme assay. An in vitro enzyme assay that detects ADP turnover that is directly proportional to AMPK activity. This uses naive AMPK that is activated during the assay with MK-8722; format: functional; settings: 30 µM
# [4] = target: Sialic acid-binding Ig-like lectin 9 (Homo sapiens) (UniProt Q9Y336); test: Hs-Siglec9 ALPHAscreen SOP 20170721; settings: 10 µM
# Trypanosoma cruzi = test: Trypanosoma cruzi phosphomannomutase and mannose-1-phosphate guanylyltransferase assay; format: functional; settings: 10 µM
# [5] = target: T2, Arginase-2, mitochondrial (Homo sapiens) (UniProt P78540); test: in vitro enzyme assay to detect the production of urea directly proportional to the activity of Arginase II; format: functional; settings: 33.3 µM; further: in the data most compounds retested in dose-response had high values
# T2 sequence (whole entry): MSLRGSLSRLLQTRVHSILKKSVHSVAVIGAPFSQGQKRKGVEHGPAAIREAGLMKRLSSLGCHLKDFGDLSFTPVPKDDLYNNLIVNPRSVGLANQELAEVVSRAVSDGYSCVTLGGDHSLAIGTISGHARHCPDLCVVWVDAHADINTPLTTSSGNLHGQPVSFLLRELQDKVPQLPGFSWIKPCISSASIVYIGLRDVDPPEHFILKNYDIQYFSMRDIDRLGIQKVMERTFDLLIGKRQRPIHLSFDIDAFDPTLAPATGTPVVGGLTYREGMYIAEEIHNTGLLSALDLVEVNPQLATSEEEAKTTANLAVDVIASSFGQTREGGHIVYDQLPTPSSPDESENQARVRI
# [6] = target: T3, Proteasome subunit beta (Trypanosoma cruzi) (UniProt O96673); test: Trypanosoma cruzi proteasome chymotrypsin-like activity (TcProtChymo) assay.; further: in the data most compounds retested in dose-response had high values; format: functional; settings: 9.37 µM
# T3 sequence (whole entry): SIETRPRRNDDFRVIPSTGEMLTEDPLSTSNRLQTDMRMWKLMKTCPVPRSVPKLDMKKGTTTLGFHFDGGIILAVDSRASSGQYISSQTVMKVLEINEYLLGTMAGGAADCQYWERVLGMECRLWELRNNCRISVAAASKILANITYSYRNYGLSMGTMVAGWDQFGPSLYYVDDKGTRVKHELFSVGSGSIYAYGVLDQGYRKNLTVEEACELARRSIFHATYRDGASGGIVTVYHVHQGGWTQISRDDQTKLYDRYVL
# Homo sapiens = species: Homo sapiens; test: To identify inhibition of the IFN signalling (Jak-Stat) pathway via expression of an eGFP reporter gene under the control of an IFN-stimulated response element (ISRE) containing MxA promoter.; format: functional; settings: 30 µM
# [7] = target: T4, Tyrosyl-tRNA synthetase, putative (Trypanosoma cruzi (strain CL Brener)) (UniProt Q4DSP6); test: Trypanosoma cruzi tyrosyl tRNA synthetase (TcYRS) _High Tyrosine SOP; format: functional; settings: 30 µM; further: in the data most compounds retested in dose-response had high values
# T4 sequence (whole entry): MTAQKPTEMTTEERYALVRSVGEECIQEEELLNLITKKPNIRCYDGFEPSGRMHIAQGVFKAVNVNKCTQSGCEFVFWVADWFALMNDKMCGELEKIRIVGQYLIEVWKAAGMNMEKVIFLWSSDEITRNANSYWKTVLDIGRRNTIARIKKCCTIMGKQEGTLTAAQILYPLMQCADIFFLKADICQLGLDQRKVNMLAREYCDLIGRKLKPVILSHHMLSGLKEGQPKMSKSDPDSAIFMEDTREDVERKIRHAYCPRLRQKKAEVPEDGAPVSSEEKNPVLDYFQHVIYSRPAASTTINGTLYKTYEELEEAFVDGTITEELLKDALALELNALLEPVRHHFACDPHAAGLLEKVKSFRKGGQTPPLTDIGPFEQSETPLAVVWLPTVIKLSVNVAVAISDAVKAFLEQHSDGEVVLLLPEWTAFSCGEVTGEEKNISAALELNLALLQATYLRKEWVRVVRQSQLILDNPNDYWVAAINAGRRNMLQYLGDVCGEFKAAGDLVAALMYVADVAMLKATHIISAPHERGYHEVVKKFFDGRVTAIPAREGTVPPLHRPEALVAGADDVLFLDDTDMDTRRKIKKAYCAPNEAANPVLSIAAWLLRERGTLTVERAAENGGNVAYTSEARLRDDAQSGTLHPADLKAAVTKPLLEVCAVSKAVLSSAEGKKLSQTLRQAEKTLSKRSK
# [8] = target: T4, Tyrosyl-tRNA synthetase, putative (Trypanosoma cruzi (strain CL Brener)); test: Trypanosoma cruzi tyrosyl tRNA synthetase (TcYRS) SOP; format: functional; settings: 30 µM
# [9] = target: Chromo domain-containing protein 1 (Saccharomyces cerevisiae (strain ATCC 204508 / S288c) (Baker's yeast)) (UniProt P32657); test: ScCHD-1 Enzyme Inhibition Assay; format: functional; settings: 30 µM; further: in the data most compounds retested in dose-response had high values
# Chain of Chromo domain-containing protein 1 (Saccharomyces cerevisiae (strain ATCC 204508 / S288c) (Baker's yeast)) (P32657 whole entry, the tested form may be a part): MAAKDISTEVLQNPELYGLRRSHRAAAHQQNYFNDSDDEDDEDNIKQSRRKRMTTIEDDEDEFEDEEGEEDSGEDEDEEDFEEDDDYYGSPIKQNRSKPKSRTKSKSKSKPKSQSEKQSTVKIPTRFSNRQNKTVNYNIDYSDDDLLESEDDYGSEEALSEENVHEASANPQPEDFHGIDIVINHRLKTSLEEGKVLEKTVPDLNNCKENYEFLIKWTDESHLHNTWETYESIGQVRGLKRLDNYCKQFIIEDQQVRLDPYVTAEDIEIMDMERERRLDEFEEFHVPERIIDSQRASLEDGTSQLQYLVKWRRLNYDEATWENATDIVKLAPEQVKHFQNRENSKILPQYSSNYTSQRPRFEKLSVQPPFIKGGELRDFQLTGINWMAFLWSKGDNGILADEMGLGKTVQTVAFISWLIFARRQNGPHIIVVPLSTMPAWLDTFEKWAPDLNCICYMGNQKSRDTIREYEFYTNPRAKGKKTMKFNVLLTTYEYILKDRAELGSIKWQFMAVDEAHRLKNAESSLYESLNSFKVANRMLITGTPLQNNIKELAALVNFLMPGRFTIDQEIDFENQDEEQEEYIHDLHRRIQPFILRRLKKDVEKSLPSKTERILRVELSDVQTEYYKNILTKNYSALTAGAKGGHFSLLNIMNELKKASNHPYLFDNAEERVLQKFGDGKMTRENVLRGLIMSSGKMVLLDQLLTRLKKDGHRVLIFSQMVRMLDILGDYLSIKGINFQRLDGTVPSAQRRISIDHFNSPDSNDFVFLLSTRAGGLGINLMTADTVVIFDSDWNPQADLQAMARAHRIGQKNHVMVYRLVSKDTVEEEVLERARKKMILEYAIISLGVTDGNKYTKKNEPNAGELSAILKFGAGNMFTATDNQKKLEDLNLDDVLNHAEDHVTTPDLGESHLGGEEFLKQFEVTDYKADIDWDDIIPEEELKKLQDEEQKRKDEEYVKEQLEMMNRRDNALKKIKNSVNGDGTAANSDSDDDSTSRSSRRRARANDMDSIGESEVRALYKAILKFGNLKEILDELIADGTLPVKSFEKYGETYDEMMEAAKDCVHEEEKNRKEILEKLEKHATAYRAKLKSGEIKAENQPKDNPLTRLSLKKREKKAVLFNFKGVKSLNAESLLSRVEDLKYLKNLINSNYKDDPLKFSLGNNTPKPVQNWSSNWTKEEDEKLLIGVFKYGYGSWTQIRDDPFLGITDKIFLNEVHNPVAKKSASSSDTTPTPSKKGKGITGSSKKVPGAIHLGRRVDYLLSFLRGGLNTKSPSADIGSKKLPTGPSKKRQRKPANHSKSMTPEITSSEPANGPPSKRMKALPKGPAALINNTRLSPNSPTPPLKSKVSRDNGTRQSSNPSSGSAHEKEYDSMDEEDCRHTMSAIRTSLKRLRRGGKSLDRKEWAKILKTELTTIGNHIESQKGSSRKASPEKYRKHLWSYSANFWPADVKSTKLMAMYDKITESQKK
# Chain of Protein translocase subunit SecA (Escherichia coli (strain K12)) (P10408 whole entry): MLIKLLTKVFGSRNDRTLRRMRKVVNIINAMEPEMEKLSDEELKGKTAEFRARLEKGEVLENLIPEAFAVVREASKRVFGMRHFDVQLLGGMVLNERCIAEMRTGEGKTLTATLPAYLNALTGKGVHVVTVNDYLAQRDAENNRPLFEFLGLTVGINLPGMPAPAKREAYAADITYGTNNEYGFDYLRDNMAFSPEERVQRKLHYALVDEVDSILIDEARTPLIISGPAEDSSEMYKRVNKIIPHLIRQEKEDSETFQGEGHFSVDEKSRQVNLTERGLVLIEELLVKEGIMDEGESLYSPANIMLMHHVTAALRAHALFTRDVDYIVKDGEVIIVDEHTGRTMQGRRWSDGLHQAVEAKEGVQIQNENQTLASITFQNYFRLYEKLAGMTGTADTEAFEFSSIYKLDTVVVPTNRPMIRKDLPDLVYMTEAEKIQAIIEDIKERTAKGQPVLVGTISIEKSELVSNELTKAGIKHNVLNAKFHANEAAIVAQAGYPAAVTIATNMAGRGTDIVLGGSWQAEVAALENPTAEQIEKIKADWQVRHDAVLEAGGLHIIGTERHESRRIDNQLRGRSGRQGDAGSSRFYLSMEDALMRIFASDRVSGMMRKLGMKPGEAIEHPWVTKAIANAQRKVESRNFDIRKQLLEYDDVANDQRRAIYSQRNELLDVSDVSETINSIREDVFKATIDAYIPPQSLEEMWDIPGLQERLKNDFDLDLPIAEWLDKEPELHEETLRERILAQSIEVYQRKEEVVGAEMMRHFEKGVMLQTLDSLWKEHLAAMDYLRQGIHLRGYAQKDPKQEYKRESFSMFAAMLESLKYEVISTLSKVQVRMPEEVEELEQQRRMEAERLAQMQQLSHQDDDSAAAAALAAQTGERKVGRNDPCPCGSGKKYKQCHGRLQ
# Chain of Sialic acid-binding Ig-like lectin 9 (Homo sapiens) (Q9Y336 whole entry): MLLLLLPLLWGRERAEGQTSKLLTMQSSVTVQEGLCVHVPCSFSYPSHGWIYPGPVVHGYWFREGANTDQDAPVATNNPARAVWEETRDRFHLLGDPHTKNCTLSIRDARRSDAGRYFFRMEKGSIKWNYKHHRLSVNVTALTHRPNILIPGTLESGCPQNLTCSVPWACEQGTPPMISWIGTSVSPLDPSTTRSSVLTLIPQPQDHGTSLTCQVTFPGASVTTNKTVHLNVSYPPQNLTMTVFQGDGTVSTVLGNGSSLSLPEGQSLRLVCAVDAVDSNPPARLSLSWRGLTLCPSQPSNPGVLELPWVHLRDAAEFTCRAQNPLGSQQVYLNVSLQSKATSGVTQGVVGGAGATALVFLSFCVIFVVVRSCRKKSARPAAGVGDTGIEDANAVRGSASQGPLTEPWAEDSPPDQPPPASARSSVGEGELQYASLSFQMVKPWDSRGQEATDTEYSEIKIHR
SMILES,Percent Effect [1] [%],Percent Effect [2] [%],Percent Effect [3] [%],Percent Effect [4] [%],Percent Effect (Trypanosoma cruzi) [%],Percent Effect [5] [%],Percent Effect [6] [%],Percent Effect (Homo sapiens) [%],Percent Effect [7] [%],Percent Effect [8] [%],Percent Effect [9] [%]
CC(C)c1nc(C2CCCN2C(=O)c2nccnc2N)no1 (configuration not stated),-6.3,16.2,-11,23.1,4.18,-4.99,6.1,12.1,6.93,23.2,-5.79
CN1CCCC[C@@H]2[C@H]1[C@@H](c1ccccc1)CCN2C(=O)c1ccccc1,-2.17,-12.2,2.42,3.03,4.54,0.696,15.6,-13.3,7.53,14.3,-12.5
Cc1cnn(CC(C)NCc2nc(-c3cccnc3)no2)c1 (configuration not stated),-6.08,-1.39,-14,7.77,-4.76,-1.32,13,-8.09,7.37,5.13,-1.42
CCn1cc(NC(=O)NCC(O)CN2CCCCC2)cn1 (configuration not stated),-2.01,5.2,2.67,12.4,1.27,4,0.404,15.9,0,2.35,-9.62
O=C1NCCN1C1CCN(CCc2cccs2)CC1,-7,18.2,-1.15,-8.84,5.78,-3.16,17.5,2.25,5.71,23.5,-17.6
COc1ccc(C2C3=C(COC3=O)Nc3[nH]nc(C)c32)cc1OC (configuration not stated),2.08,6.67,9.48,-1.62,-6.68,-10.7,12.8,8.17,5.29,10.3,-11
Cc1ccc(F)c(OC2(C(=O)O)CCN(C(=O)N3CCCC3)CC2)c1,0.204,-6.94,5.17,-4.4,-1.65,1.32,2.81,-7.85,2.1,0,2.52
CCOCCCn1c(NC(=O)c2cnn(C)c2)nc2ccccc21,-5.81,5.2,2.7,15,-1.69,-1.07,2.37,11.1,6.8,14.6,-2.58
COc1cc(C)sc1C(=O)N1CCC(Nc2cccnc2)CC1,-6.41,-121,0.841,37.6,3.17,3.19,3,5.06,8.33,11.1,0.713
Cc1cnn(CCNCc2ccccc2Oc2cccnc2)c1,-0.645,11.4,-5.35,-0.251,-5.03,-9.25,23.3,6.29,8.33,7.59,-26
O=C(c1cc2c(s1)CCC2)N1CCCCC1Cn1cccn1 (configuration not stated),-4.04,10.8,-1.14,3.35,-5.11,-3.88,-0.539,2.18,4.95,6.1,1.75
Cc1cnc(CNC(=O)NCc2cccnc2N(C)C)s1,-3.06,-2.6,1.02,13.8,-2.43,2.85,-5.07,5.66,0,7.32,2.89
Cc1nn(C)c(N(C)C)c1CNCc1cccc(CN(C)C(C)C)c1,-3.75,13.5,-10.9,25.4,3.03,10.7,9.87,-7.67,5.38,21,-8.38
CS(=O)(=O)Cc1cccc(C(=O)NCC2Cc3ccccc3O2)c1 (configuration not stated),-4.91,5.48,2.31,0.841,-2.74,5.46,17.9,-3.29,2.15,15,-4.73
Cc1nc(CN(C)C2CCN(Cc3ccc4c(c3)OCCO4)C2)no1 (configuration not stated),-7.11,13,-0.861,-3.18,5.39,1.9,2.83,-7.46,5.71,11.8,-17.4
Cc1cc(CN(C)C(=O)c2cc3c([nH]c2=O)CCCC3=O)no1,-5.46,5.41,-1.63,-1.13,-7.52,5.73,-5.57,18,0.99,6.1,-0.0983
CCCNC(=O)Nc1cccc2c1CCN(S(C)(=O)=O)C2,-9.62,18.4,-0.671,6.12,4.38,-35.5,6.81,-3.94,3.19,18.2,-1.24
CCn1nccc1CNC(=O)NC1CCCCC1,-3.38,7.79,7.6,-2.52,-7.18,0,9.98,12,1.07,3.7,-2.19
Cn1cc(C(=O)NCC2CCN(C(=O)NCC(F)(F)F)CC2)cn1,-2.53,16.5,-6.78,1.59,-0.308,0.645,11,16,8.33,12.7,-22.3
O=C(c1cccnc1)N1CCCC(c2cc(C(F)F)n3ncnc3n2)C1 (configuration not stated),-4.9,9.46,12.9,2,-5.53,0.232,7.64,8.61,0,6.49,9.01
Cc1cnn(CCNCc2ccc(OCc3csc(C)n3)cc2)c1,-7.35,0,-1.8,8.64,10.2,-1.04,8.54,11.2,3.83,11.1,-5.91
CCc1nc(NS(=O)(=O)c2cc(C)ccc2F)no1,-0.155,0,-9.72,8.2,6.13,15.1,3.84,1.84,2.73,6.17,-2.85
